Screening results: PubChem BioAssay, Broad Institute
Tcruzi prolif = blocks T. cruzi growth in NIH3T3 culture; T. cruzi beta-gal in NIH3T3, GalScreen luminescence, 90 h; inhibition, % at 8.34 µM; 5.9% of 77,000 active; AID 624255;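 active = mean inhibition above about 93%, with at least 55% of replicates each passing it, limit read from the data, passing the limit was not always enough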
Pf Dd2 growth = blocks growth of Plasmodium falciparum Dd2 parasites. P. falciparum Dd2 growth, SYBR Green, 72 h; stronger effect = lower value. activity change, % at 10 µM. 2.3% of 94,000 active. AID 1159554; in the data active = activity change below about -80%
C diff growth = blocks growth of Clostridium difficile; growth activity, negative = inhibition, % at 16 µg/mL (by protocol); Clostridium difficile clinical isolate growth, OD600, 24 h; stronger effect = lower value; 0.25% of 86,000 active; AID 1259249;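 active = mean growth activity at or below -80% and every replicate also at or below -80%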
A number is an active result; . = inactive; / = no result given; ! = not active in a repeat. Compounds with a hit are over-represented: about 6.7% of the library has one in this group of screens.

SMILES	Tcruzi prolif	Pf Dd2 growth	C diff growth
C[C@@H]1CN([C@H](C)CO)C(=O)c2cc(C#CC3CCCCC3)cnc2O[C@H]1CN(C)S(=O)(=O)c1cccc(F)c1	/	.	.
CO[C@H]1CN(C)C(=O)c2ccc(NC(=O)Nc3ccc(C(F)(F)F)cc3)cc2OC[C@H](C)NC[C@H]1C	.	-90	/
N#C[C@@H]1[C@H](c2ccccc2C2=CCCCC2)[C@@H](CO)N1C(=O)c1cccc(F)c1	/	-94	.
C[C@H]1CCCCO[C@H](CN(C)C(=O)Nc2ccc(C(F)(F)F)cc2)[C@@H](C)CN([C@@H](C)CO)C(=O)c2cc(NS(=O)(=O)c3ccc(Cl)cc3)ccc2O1	.	-83	.
N#Cc1ccc(-c2ccc(C3[C@@H]4CN(C(=O)C5CCC5)C[C@H]3N4)cc2)cc1 (stereo partly specified)	/	-91!	.
C[C@H](CO)N1C[C@H](C)[C@@H](CN(C)C(=O)Nc2ccc(F)cc2)Oc2c(NC(=O)CCCCCC(=O)Nc3ccccc3N)cccc2C1=O	/	.	.
COCC#Cc1cnc2c(c1)C(=O)N([C@H](C)CO)C[C@H](C)[C@H](CN(C)C(=O)C1CCCCC1)O2	/	.	.
c1ccc(CN2C[C@@H]3N[C@H](C2)C3c2ccc(-c3ccncc3)cc2)cc1 (stereo partly specified)	/	-84	.
C[C@@H]1CCCCO[C@@H](CN(C)S(=O)(=O)c2ccc(F)cc2)[C@@H](C)CN([C@@H](C)CO)C(=O)c2cc(NC(=O)Nc3cccc4ccccc34)ccc2O1	.	-84	.
C[C@@H]1CCCCO[C@H](CN(C)C(=O)Nc2ccc(F)cc2)[C@H](C)CN([C@@H](C)CO)C(=O)c2cc(NS(=O)(=O)c3cccs3)ccc2O1	.	-85	.
O=C(NC1CCCC1)N1CCCCN2[C@H](C1)[C@@H](c1ccc(/C=C/c3ccccc3)cc1)[C@@H]2CO	.	.	.
OC[C@H]1CC[C@@H]2O[C@H](CCc3ccc(-c4ccc(F)cc4)cc3)[C@H](n3cc(C4CC4)nn3)C[C@@H]2O1	/	-82	.
CO[C@H]1CN(C)C(=O)c2cc(NC(=O)C3CCC3)ccc2OC[C@@H](C)N(C)C[C@H]1C	.	.	/
CCCC#Cc1ccc([C@H]2[C@H](CO)N3CCCCN(Cc4cncnc4)C[C@@H]23)cc1	.	.	.
O=C(C[C@@H]1CC[C@@H](NS(=O)(=O)c2ccccc2)[C@@H](CO)O1)NCc1ccncn1	.	.	.
C[C@@H]1CN([C@@H](C)CO)C(=O)c2cc(C#Cc3ccccc3F)cnc2O[C@H]1CN(C)C(=O)C1CCC1	/	.	.
Cc1ccc(S(=O)(=O)N(C)C[C@H]2OCCCC[C@H](C)Oc3ccc(NC(=O)Nc4ccc5c(c4)OCO5)cc3C(=O)N([C@@H](C)CO)C[C@@H]2C)cc1	/	.	/
C[C@@H]1CN([C@H](C)CO)S(=O)(=O)c2ccc(C3=CCCCC3)cc2O[C@H]1CN(C)Cc1cccnc1	/	.	.
C[C@@H]1CCCCO[C@H](CN(C)Cc2ccc(Cl)c(Cl)c2)[C@@H](C)CN([C@@H](C)CO)C(=O)c2cc(NC(=O)Nc3ccc(C(F)(F)F)cc3)ccc2O1	.	-86	.
C[C@@H]1CN([C@H](C)CO)C(=O)c2cc(NS(=O)(=O)c3ccc(F)cc3)ccc2O[C@@H](C)CCCCO[C@H]1CN(C)Cc1ccc(Cl)c(Cl)c1	.	.	.
C[C@H]1CN([C@@H](C)CO)C(=O)c2cc(C#CC(C)(C)O)cnc2O[C@@H]1CN(C)C(=O)CN(C)C	.	.	.
CC(C)CC#Cc1ccc2c(c1)O[C@H](CN(C)Cc1ccc(F)cc1)[C@@H](C)CN([C@@H](C)CO)S2(=O)=O	.	.	.
C[C@@H]1CN([C@@H](C)CO)C(=O)c2cccc(NC(=O)CCCCCC(=O)Nc3ccccc3N)c2O[C@H]1CN(C)Cc1ccc(Cl)c(Cl)c1	/	-87	.
COc1ccc(-c2ccc3c(c2)O[C@@H](CN(C)Cc2ccccc2C(=O)O)[C@@H](C)CN([C@@H](C)CO)S3(=O)=O)cc1	.	.	.
O=C(C[C@@H]1CC[C@H]2[C@@H](COC[C@H](O)CN2C(=O)Nc2ccc(F)cc2)O1)NC1Cc2ccccc2C1	.	.	/
O=S(=O)(c1ccccc1)N1CCCCN2[C@H](CO)[C@H](c3ccc(C#Cc4ccccc4)cc3)[C@H]2C1	.	.	.
COc1ccc2c3c([nH]c2c1)[C@H](CO)N(Cc1cccc(Cl)c1)CC31CCN(C(C)=O)CC1	/	-89	.
C[C@H](CO)N1C[C@H](C)[C@H](CN(C)C(=O)Nc2ccc(C(F)(F)F)cc2)OCCCC[C@H](C)Oc2ccc(NS(=O)(=O)c3ccc(Cl)cc3)cc2C1=O	.	.	.
